According to PubChem BioAssay (NCATS):
Results filed as inconclusive are left out. A number with no mark means an inactive call.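 The calls were made as follows: active = compounds whose dose-response curve shows a full or clear partial loss of cell viability, called from curve shape rather than a numeric limit; inconclusive = weak partial curves or an effect only at the top dose; inactive = no dose-dependent loss of viability.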

Assay: Cell Viability - Hek293 (AID 427);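 also: cells exposed to compound for 40 hours at 37 °C before reading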
Conditions: qHTS
Procedure, shortened: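 qHTS, human embryonic kidney (adenovirus-transformed) cells; 40 hr cpd, 37 °C; CellTiter-Glo ATP luminescence. Norm: DMSO = 0, 100 uM tamoxifen = 100% inhibition. Hill-fit AC50.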
Potency is read from the fitted curve at half-maximal effect.

Compound | Potency
[O-][Br+2]([O-])O | > 92 µM
Clc1nc(Cl)nc(Nc2ccccc2Cl)n1 | > 92 µM
OCC1CO1 (stereo unspecified) | > 92 µM
C=CCOC(=O)c1ccccc1N | > 92 µM
C=CC(N)=O | > 92 µM
CC(C)(c1ccccc1)c1ccc(O)cc1 | > 92 µM
CCN(CC)c1ccccc1 | > 92 µM
S=C=Nc1cccc2ccccc12 | > 92 µM
N#CCCCl | > 92 µM
O=NN(CCO)CCO | > 92 µM
Cc1ccccc1N | > 92 µM
C=CCOC(C)=O | > 92 µM
CCCC(=O)Cl | > 92 µM
NC(=S)Nc1ccccc1 | > 92 µM
O=C(Cl)/C=C/C(=O)Cl | > 92 µM
C=C(Cl)Cl | > 92 µM
ClCBr | > 92 µM
COc1ccc(C=O)cc1OC | > 92 µM
C=CC(=O)OCC | > 92 µM
c1nc[nH]n1 | > 92 µM
c1ccc2c(c1)CCCC2 | > 92 µM
CCCSC(=O)Cl | > 92 µM
Clc1cccc(C(Cl)(Cl)Cl)n1 | > 92 µM
O=NN(c1ccccc1)c1ccccc1 | > 92 µM
C1CCC2CCCCC2C1 (stereo unspecified) | > 92 µM
CC(O)CCl (stereo unspecified) | > 92 µM
